Measured values taken from PubChem BioAssay.
The source made the active and inactive calls.

Experiments:
[1] = system: Human papillomavirus type 1a protein E7 (residues 44-93); assay: small molecules binding HPV E7 44-93 – biochemical, small-molecule microarray, residues 44-93, 635 nm fluorescence, primary screen (AID 1108); conditions: fluorescence 635 nm, higher = more signal;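 note: E7 fragment applied at 1 µg/mL in TBST for 1 h at 4 C; score combines spot fluorescence with its signal to noise ratio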
[2] = hepatitis C replication reporter changes, two-sided – Huh7 cells, luciferase reporter, HCV replication inhibitor project, primary screen (AID 1109); conditions: Huh7 HCV replicon luciferase reporter, 48 h; higher = more signal;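 note: huh7 hepatoma cells harbouring a luciferase neomycin HCV replicon reporter; luciferase luminescence as measure of HCV replicon replication; test concentration not given here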
[3] = biological target: Left-right determination factor 2 (Homo sapiens) (UniProt O00292); assay: small molecules binding LEFTY2 protein – biochemical, small-molecule microarray, 635 nm fluorescence scan, primary screen (AID 1110); conditions: higher = more signal
Chain of Left-right determination factor 2 (Homo sapiens) (O00292 whole entry, looked up): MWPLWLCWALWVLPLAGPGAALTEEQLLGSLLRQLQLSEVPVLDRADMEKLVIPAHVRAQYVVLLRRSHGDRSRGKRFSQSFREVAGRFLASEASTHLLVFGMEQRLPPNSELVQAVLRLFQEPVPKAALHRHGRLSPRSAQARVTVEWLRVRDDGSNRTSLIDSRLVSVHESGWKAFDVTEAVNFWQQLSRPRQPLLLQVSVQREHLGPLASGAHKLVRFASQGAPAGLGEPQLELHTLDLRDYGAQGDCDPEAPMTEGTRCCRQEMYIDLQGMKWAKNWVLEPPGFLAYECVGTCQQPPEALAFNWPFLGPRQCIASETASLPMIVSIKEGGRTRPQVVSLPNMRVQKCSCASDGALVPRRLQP

[4] = biological target: Calmodulin-1 (Homo sapiens) (UniProt P0DP23); assay: small molecules binding calmodulin-1 with EGTA – biochemical, small-molecule microarray, Cy5-labelled CALM1, profiling panel (AID 1111); conditions: Cy5-CALM1 binding fluorescence, higher = more signal;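 note: labelled calmodulin applied in Tris saline Tween buffer holding calcium plus EGTA and DTT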
[5] = biological target: Calmodulin-1 (Homo sapiens) (UniProt P0DP23); assay: small molecules binding Ca-loaded calmodulin-1 – biochemical, small-molecule microarray, Cy5-labelled CALM1, plus calcium, artefact control for SMM control-protein annotation, profiling panel (AID 1112); conditions: Cy5-CALM1 binding fluorescence, higher = more signal;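 note: score merges spot fluorescence with signal to noise from triplicate slides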
[6] = probe aWnt5a binding to arrayed compounds – biochemical, biotinylated probe, 635/667 nm fluorescence, primary screen (AID 1113); conditions: small-molecule microarray, higher = more signal;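 note: score merges 667 nm fluorescence intensity with signal-to-noise per printed feature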
[7] = probe aShh binding to arrayed compounds – biochemical, biotinylated probe, 635/667 nm fluorescence, primary screen (AID 1114); conditions: small-molecule microarray, higher = more signal;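 note: probe is biotin-labelled aShh protein from a stem cell growth factor screen; measures binding of labelled protein to compounds printed on the slide; score merges feature fluorescence at 667 nm with signal-to-noise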
[8] = probe aNog binding to arrayed compounds – biochemical, biotinylated probe, 635/667 nm fluorescence, primary screen (AID 1115); conditions: small-molecule microarray, higher = more signal;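 note: probe is biotinylated aNog protein used at 0.15 µg/mL for 1 h at 4 C; z-score combines 667 nm fluorescence of each spot with its signal to noise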
[9] = biological target: Torsin-1A-interacting protein 1 (Homo sapiens) (UniProt Q5JTV8); assay: compound microarray binding of lysate hLAP1 – cell lysate, small-molecule microarray, COS7 lysate, 635/667 nm fluorescence, primary screen (AID 1116); conditions: 635 nm fluorescence, higher = more signal
Chain of Torsin-1A-interacting protein 1 (Homo sapiens) (Q5JTV8 whole entry, looked up): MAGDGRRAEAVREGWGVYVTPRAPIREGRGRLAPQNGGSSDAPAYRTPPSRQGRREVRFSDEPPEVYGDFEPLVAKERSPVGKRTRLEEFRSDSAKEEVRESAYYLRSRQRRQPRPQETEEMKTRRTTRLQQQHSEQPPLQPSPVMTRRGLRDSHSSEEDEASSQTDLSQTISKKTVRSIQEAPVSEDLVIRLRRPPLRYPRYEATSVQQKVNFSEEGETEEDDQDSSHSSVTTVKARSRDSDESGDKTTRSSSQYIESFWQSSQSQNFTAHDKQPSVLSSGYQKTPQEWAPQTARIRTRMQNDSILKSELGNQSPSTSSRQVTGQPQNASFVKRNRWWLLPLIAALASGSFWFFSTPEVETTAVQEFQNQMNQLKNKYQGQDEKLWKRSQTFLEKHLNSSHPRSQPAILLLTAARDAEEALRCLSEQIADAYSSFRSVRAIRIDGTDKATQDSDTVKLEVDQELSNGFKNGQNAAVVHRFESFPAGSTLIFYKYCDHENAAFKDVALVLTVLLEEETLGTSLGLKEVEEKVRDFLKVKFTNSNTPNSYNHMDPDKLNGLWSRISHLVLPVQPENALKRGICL

[10] = biological target: Alpha-bungarotoxin (Bungarus multicinctus) (UniProt P60615); assay: compounds binding labelled alpha-BTX control protein – biochemical, small-molecule microarray, Alexa647 label, 635/667 nm fluorescence, artefact control for SMM control protein annotation, profiling panel (AID 1117); conditions: alpha-BTX-A647 binding fluorescence, higher = more signal
Chain of Alpha-bungarotoxin (Bungarus multicinctus) (P60615 whole entry, looked up): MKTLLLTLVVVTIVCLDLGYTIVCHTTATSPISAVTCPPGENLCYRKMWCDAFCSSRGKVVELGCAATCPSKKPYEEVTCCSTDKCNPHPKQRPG

Albumin (Bos taurus) = Albumin (Bos taurus) (UniProt P02769); assay: compounds binding labelled BSA control protein – biochemical, small-molecule microarray, Alexa647 label, 635/667 nm fluorescence, artefact control for SMM control protein annotation, profiling panel (AID 1118); conditions: BSA-A647 binding, fluorescence 635 nm, higher = more signal;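 note: score merges 667 nm emission intensity and signal-to-noise per printed compound spot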
Chain of Albumin (Bos taurus) (P02769 whole entry, looked up): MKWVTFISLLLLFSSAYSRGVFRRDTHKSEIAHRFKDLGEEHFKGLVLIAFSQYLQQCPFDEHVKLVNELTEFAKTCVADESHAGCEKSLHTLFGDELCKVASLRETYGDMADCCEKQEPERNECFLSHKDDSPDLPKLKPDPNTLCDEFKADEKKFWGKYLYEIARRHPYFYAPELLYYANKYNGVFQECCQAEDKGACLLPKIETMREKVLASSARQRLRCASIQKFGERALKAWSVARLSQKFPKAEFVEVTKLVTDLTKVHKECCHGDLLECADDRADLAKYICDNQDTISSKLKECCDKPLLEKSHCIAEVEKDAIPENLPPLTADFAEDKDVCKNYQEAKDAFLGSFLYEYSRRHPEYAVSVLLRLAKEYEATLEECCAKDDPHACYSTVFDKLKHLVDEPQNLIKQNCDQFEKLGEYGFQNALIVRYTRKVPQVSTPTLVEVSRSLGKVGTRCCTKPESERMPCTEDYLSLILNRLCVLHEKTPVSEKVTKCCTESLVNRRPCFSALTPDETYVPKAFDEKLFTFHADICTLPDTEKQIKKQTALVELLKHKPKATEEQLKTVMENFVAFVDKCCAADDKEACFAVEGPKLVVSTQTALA

[11] = probe aXIP binding to arrayed compounds – biochemical, NeuroSMM set, 635/667 nm fluorescence, primary screen (AID 1119); conditions: small-molecule microarray, higher = more signal, called active from +8 up or from −8 down;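 note: probe is the protein aXip251-270 applied at 1 µg/mL to compound-printed slides; binding of probe to printed compounds measured as 667 nm fluorescence plus signal to noise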
[12] = probe aNOTCH3 binding on compound microarray – biochemical, small-molecule microarray, 635/667 nm fluorescence, primary screen (AID 1120); conditions: higher = more signal;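 note: probe is a biotin-tagged antibody raised against NOTCH3 rather than NOTCH3 protein; score merges spot fluorescence near 667 nm with spot signal to noise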
[13] = probe aNOTCH2 binding on compound microarray – biochemical, small-molecule microarray, 635/667 nm fluorescence, primary screen (AID 1121); conditions: higher = more signal;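 note: score merges feature fluorescence read at 667 nm with its signal to noise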
[14] = biological target: Carbonic anhydrase 2 (Homo sapiens) (UniProt P00918); assay: compounds binding carbonic anhydrase 2 – biochemical, small-molecule microarray, Alexa647-labelled CAII, profiling panel (AID 1122); conditions: CAII-A647 binding fluorescence, higher = more signal
[15] = COS7 lysate on small-molecule microarray, probe aHis, 635 nm (AID 1123); conditions: COS7 cell lysate, fluorescence, higher = more signal;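 note: z-score combines 667nm fluorescence intensity with signal-to-noise per printed compound spot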
[16] = probe aLAP1 signal on lysate-treated microarray – cell lysate, small-molecule microarray, COS7 lysate, primary screen (AID 1124); conditions: probe aLAP1, fluorescence, higher = more signal;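 note: lysate comes from COS7 cells expressing LAP1 and is applied at 0.3 µg/mL; score merges spot fluorescence near 667 nm with signal-to-noise over triplicate slides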
Sam68 (KHDRBS1) = assay: compounds binding KHDRBS1 protein – biochemical, small-molecule microarray, 635 nm fluorescence, primary screen (AID 1125); conditions: higher = more signal;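 note: score merges 667 nm channel intensity with signal to noise over triplicate slides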
[17] = system: Chordin-like protein 2 (CHRDL2); assay: compounds binding chordin-like 2 – biochemical, small-molecule microarray, 635 nm fluorescence, primary screen (AID 1126); conditions: fluorescence 635 nm, higher = more signal;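 note: printed compound slides probed with Chrdl2 protein at 4 µg/mL for 1 h at 4 C; score merges 667 nm emission intensity with signal to noise over three replicate slides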
[18] = biological target: Concanavalin-A (Canavalia ensiformis) (UniProt P02866); assay: compounds binding concanavalin A lectin – biochemical, small-molecule microarray, Alexa647 label, 635 nm, artefact control for SMM control protein annotation, primary screen (AID 1127); conditions: ConA-A647 binding fluorescence, higher = more signal;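 note: z combines 667 nm emission intensity with signal-to-noise across three replicate slides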
Chain of Concanavalin-A (Canavalia ensiformis) (P02866 whole entry, looked up): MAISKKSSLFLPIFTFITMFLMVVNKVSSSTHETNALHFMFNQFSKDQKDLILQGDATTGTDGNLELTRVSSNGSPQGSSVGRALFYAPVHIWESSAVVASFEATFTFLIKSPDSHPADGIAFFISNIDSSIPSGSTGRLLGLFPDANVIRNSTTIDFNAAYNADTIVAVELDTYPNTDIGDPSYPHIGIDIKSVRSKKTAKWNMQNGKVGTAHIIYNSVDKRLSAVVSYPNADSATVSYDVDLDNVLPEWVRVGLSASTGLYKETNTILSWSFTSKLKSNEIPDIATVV

Row | Compound | composite z-score [1] | z-score [2] | composite z-score [3] | composite z-score [4] | composite z-score [5] | composite z-score [6] | composite z-score [7] | composite z-score [8] | composite z-score [9] | composite z-score [10] | composite z-score (Albumin (Bos taurus)) | composite Z-score [11] | composite z-score [12] | composite z-score [13] | composite z-score [14] | composite z-score [15] | composite z-score [16] | composite z-score (Sam68 (KHDRBS1)) | composite z-score [17] | composite z-score [18]
1 | CCCCN1CC=CC23O[C@@H]4/C=C\CCC(C)OC(=O)C4[C@H]2C(=O)N(CCO)[C@@H]3C1=O (stereo not given in full) | -0.391 | -0.58 | -0.99 | -0.896 | -0.272 | -0.171 | -0.2 | 0.171 | 3.55 | -0.238 | 0.197 | 2.55 (inactive) | -0.0745 | -0.101 | 0.97 | 2.47 | 1.49 | 0.852 | -0.789 | -0.833
2 | C=C(CCCC)/C(=C/C[C@@H](OC(C)=O)c1ccc(OCCO)cc1)c1cc(C(=O)OC)ccc1OC | 0.722 | -2.31 | -0.103 | -0.108 | -0.95 | -0.124 | -0.0769 | 0.408 | 1.17 | 0.722 | -0.526 | 0.0578 (inactive) | -0.0377 | -0.092 | 0.721 | 1.55 | 0.155 | 1.2 | -0.362 | 0.787
3 | C=CC[C@]1(C(N)=O)N=C(c2ccc(OCCCO)cc2)O[C@H]1c1ccccc1N=[N+]=[N-] | 0.811 | 0.304 | 0.0562 | 0.85 | 0.0151 | 0.0317 | 0.0611 | -0.153 | 1.29 | 1.71 | 0.601 | 1.13 (inactive) | 0.067 | -0.0586 | 0.79 | 2.53 | 0.87 | 0.994 | 0.783 | 0.883
4 | CC1(C)OB(/C=C\CC(OC(=O)c2ccncc2)c2ccccc2)OC1(C)C (stereo not given) | 0.0565 | -0.382 | -1.46 | -2.58 | -2.34 | -0.124 | 0.0469 | -0.76 | 0.161 | -0.778 | 0.152 | 0.142 (inactive) | -0.0345 | -0.0464 | 0.918 | 0.677 | 0.953 | 0.426 | 0.381 | -0.305
5 | COC(=O)[C@@]1(Cc2ccc(F)cc2)[C@H]2c3cc(C(=O)N(C)C)n(Cc4ccsc4Br)c3C[C@H]2CN1C(=O)c1ccccc1 | -0.468 | -0.787 | 0.648 | 2.16 | 0.981 | 1.37 | 2.15 | -0.0209 | 1.53 | 0.427 | 0.745 | -0.857 (inactive) | 1.88 | 1.08 | 0.938 | 2.95 | 1.65 | 0.0161 | -0.0576 | 1.13
6 | COCCOC(=O)N1C(=O)[C@@]2(c3cc(C#CCNC(N)=O)ccc31)[C@H](c1ccc(O)cc1)N1[C@H](c3ccccc3)[C@H](c3ccccc3)OC(=O)[C@H]1[C@@H]2C(=O)N1CCc2cc(OC)c(OC)cc2C1 | 1.31 | -0.281 | 0.266 | 0.111 | 0.118 | 0.586 | -0.167 | -0.25 | 0.712 | 0.857 | 0.397 | 0.443 (inactive) | 0.0962 | -0.0928 | 0.414 | 0.781 | -0.0347 | 1.21 | 0.431 | 0.764
7 | O=C1OCC=C[C@H]2OC34C=CCN(Cn5nnc6ccccc65)C(=O)[C@H]3N(CCO)C(=O)[C@@H]4[C@@H]12 (stereo not given in full) | 0.316 | -0.105 | -1.41 | -0.157 | 0.62 | -0.148 | -0.0192 | 0.0963 | -0.0193 | -2.05 | -1.46 | -0.358 (inactive) | -0.173 | -0.171 | 0.935 | 0.32 | -0.137 | 0.184 | -1.43 | -0.941
8 | CC(C)N1C(=O)[C@@]2(Cc3ccccc31)c1ccccc1C(=O)N(Cc1ccccc1C(F)(F)F)[C@H]2c1ccc(CO)cc1 | 0.845 | -0.329 | -0.0311 | -0.157 | -0.0481 | 0.0607 | -0.09 | -0.0247 | 0.289 | -0.0261 | -0.832 | 0.795 (inactive) | -0.374 | 0.0015 | 0.754 | -0.011 | 0.739 | 1.01 | 1.14 | 1.1
9 | CN1C(=O)C2C=CC(C(O)c3cccs3)N(N(c3ccccc3)c3ccccc3)C2C1=O (stereo not given) | 1.28 | 0.053 | -0.632 | 1.07 | 0.831 | 0.143 | 0.131 | -0.267 | 0.713 | 1.79 | 0.994 | 0.343 (inactive) | 0.17 | -0.0037 | 0.714 | 1.69 | 0.518 | 1.02 | -0.362 | 0.644
10 | CC(C)C(=C=CC[C@H](O)c1cccc(OCCO)c1)C[C@H](O)c1ccccn1 | 0.106 | -0.423 | -0.256 | -0.356 | -0.78 | -0.096 | -0.289 | -0.147 | -0.334 | -0.579 | 0.481 | -0.128 (inactive) | -0.0647 | -0.146 | 0.811 | 0.48 | 0.182 | 0.353 | -0.0719 | 0.13
11 | [N-]=[N+]=NCc1ccccc1[C@H]1OC(c2ccc(OCCCO)cc2)=N[C@@]1(CCS(=O)(=O)c1ccccc1)C(=O)O | 0.746 | -1.98 | -0.266 | 0.461 | -0.331 | -0.15 | -0.156 | -0.246 | 0.703 | -0.553 | 0.952 | 0.177 (inactive) | 0.212 | -0.118 | 0.754 | 2.12 | 0.0621 | 0.367 | -0.692 | 0.399
12 | C=CCC(OC(C)=O)[C@@H]1[C@@H](N(Cc2ccc(-c3ccccc3)cc2)C(=O)Cc2ccc(OC)cc2)c2cc(OCCCO)ccc2N1C(=O)Cc1ccc(OC)cc1 (stereo not given in full) | -0.37 | -0.496 | 0.055 | 0.194 | 0.7 | 0.055 | -0.229 | -0.128 | 0.468 | 0.171 | -0.0621 | 0.445 (inactive) | 0.464 | 0.146 | 0.306 | 0.248 | 0.302 | 0.0538 | 0.235 | -0.0563
